Screening results: PubChem BioAssay, several laboratories
Wnt act: Wnt/beta-catenin pathway activators, primary screen, cell-based, plate reader, single point | Wnt/beta-catenin reporter cell assay, activator | activation, % at 9.35 µM | hit rate 1.2% among 300,000 | AID 743398, 2014; in the data active means activation above about 30%, passing the limit was not always enough; inconclusive means no clear call, values can overlap the other calls
esBAF inh: Bmi1 luciferase reporter increase in mESCs, primary screen, esBAF inhibitor project, mouse ES cells, Bmi1 luciferase knock-in, single point. 24 h; 100% = twice the neutral-well signal. reporter increase, % at 12.5 µM. hit rate 2% among 350,000. AID 602393, 2012; in the data active means activation above about 40%; inconclusive means no clear call, values can overlap the other calls;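 further: a rise in the Bmi1 reporter signal indicates esBAF inhibition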
FXN GAA850 act: FXN promoter activators, primary screen, cell-based, luciferase luminescence, HEK293 lucGAA850. HEK293 lucGAA850 FXN promoter luciferase reporter, 24 h; percent of 10 µM SAHA response. hit rate 0.56% among 360,000. activation, % at 6 µM;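 active means activation above the average of all compounds screened plus 3 SD, cutoff fixed separately per campaign, cut at about 7.5% in these data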
MITF TRPM1 HTS: activators of MITF-driven TRPM1 promoter reporter, primary screen, cell-based, SK-MEL-5, luciferase, single point; activation, % at 12.5 µM; SK-MEL-5 TRPM1-promoter luciferase, 24 h; % of positive control, neutral wells = 0; AID 588334, 2011; hit rate 0.75% among 300,000;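 active means mean activation of at least 80% with every replicate also reaching 80%; inconclusive means mean reaches 80% but some replicate falls short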
A number is an active result; ! = not active in a repeat. Most compounds without a hit are left out; they make up all but 2.8% or so of the library.

COc1ccc(C(=O)NC(=S)NC(C)C)cc1Br was read as esBAF inh 62.7, FXN GAA850 act inactive and MITF TRPM1 HTS inactive.
`CSc1nnc2c(n1)[nH]c1c(C)cccc12` gave esBAF inh inactive, FXN GAA850 act inactive and MITF TRPM1 HTS inactive.
`O=c1c(N=Nc2ccccc2)c[nH]n1-c1ccccc1` gave Wnt act 44.9, esBAF inh inactive and FXN GAA850 act inactive.
Screening Cc1ccc(-n2cc(CNCCCn3cccn3)c(-c3cccc(C)c3)n2)cc1 returned Wnt act inactive, FXN GAA850 act inactive and MITF TRPM1 HTS inactive.
Screening C/C=C/c1cnc2c(c1)C(=O)N([C@H](C)CO)C[C@H](C)[C@@H](CN(C)S(=O)(=O)c1ccc(F)cc1)O2 returned esBAF inh inactive.
For CCCc1cn(CC[C@H]2CC[C@H](NC(=O)CCN3CCCCC3)[C@@H](CO)O2)nn1 the results were esBAF inh inactive.
Screening Cc1cccnc1NC(=S)NC(=O)c1oc2ccccc2c1C returned Wnt act inactive, esBAF inh 74, FXN GAA850 act inactive and MITF TRPM1 HTS inactive.
CO[C@H](CN(C)S(=O)(=O)c1ccc(F)cc1)[C@H](C)CN(C(=O)Nc1ccccc1F)[C@@H](C)CO was read as esBAF inh inactive.
For Cc1noc(C)c1S(=O)(=O)Nc1ccc2c(c1)C(=O)N([C@@H](C)CO)C[C@@H](C)[C@H](CN(C)S(=O)(=O)c1ccccc1)OCCCC[C@@H](C)O2 the results were esBAF inh inactive.
Screening COc1ccc(C(=O)CC(=O)c2ccccc2)cc1 returned Wnt act 83, esBAF inh 70 and FXN GAA850 act inactive.
Screening C[C@@H]1CN([C@@H](C)CO)C(=O)c2cccc(NS(=O)(=O)c3cn(C)cn3)c2O[C@H]1CN(C)C(=O)Nc1ccc(C(F)(F)F)cc1 returned esBAF inh inactive.
`O=C(Nc1ccncc1)c1cc2ccccc2cc1O` gave Wnt act 47, esBAF inh 53, FXN GAA850 act inactive and MITF TRPM1 HTS inactive.
O=C(CC(Nc1ccc(Cl)cc1)C(=O)O)c1ccccc1 (configuration not stated) was read as Wnt act 46.8, FXN GAA850 act inactive and MITF TRPM1 HTS inactive.
Nc1[nH]n(-c2ccccc2)c(=O)c1N=Nc1ccccc1[N+](=O)[O-] was read as Wnt act 60.6, FXN GAA850 act inactive and MITF TRPM1 HTS 128.0.
CC(=O)OCc1nc2ccccc2s1 was read as Wnt act inconclusive, esBAF inh 42.9, FXN GAA850 act inactive and MITF TRPM1 HTS inactive.
`C(=C\c1ccccc1)/CSc1ccccn1` gave Wnt act 54.4, FXN GAA850 act inactive and MITF TRPM1 HTS 108.5.
C[C@H](CO)N1C[C@H](C)[C@H](CN(C)C(=O)Nc2cccc3ccccc23)Oc2c(NS(=O)(=O)c3ccc(Cl)cc3)cccc2C1=O was read as esBAF inh inactive.
C[C@H](CO)N1C[C@H](C)[C@H](CN(C)Cc2ccccc2)OCCCC[C@H](C)Oc2ccc(NC(=O)C3CCCCC3)cc2C1=O was read as esBAF inh inactive.
Screening Nc1nc(COc2ccc3ccccc3c2)cs1 returned esBAF inh 59, FXN GAA850 act inactive and MITF TRPM1 HTS 104.
O=C(C[C@@H]1CC[C@H]2[C@@H](COC[C@@H](O)CN2C(=O)Nc2ccccc2)O1)NCCCN1CCOCC1 was read as esBAF inh inactive.
Screening Nc1[nH]n(-c2ccccc2)c(=O)c1N=Nc1ccccc1 returned Wnt act 55.0, esBAF inh 53.9, FXN GAA850 act inactive and MITF TRPM1 HTS inactive.
`C[C@H](CO)N1C[C@H](C)[C@H](CN(C)C(=O)CCCN(C)C)OCCCC[C@H](C)Oc2ccc(NC(=O)Cc3ccccc3)cc2C1=O` gave esBAF inh inactive.
O=C(O)C(=O)/C(=C\c1cccc(Cl)c1)c1ccc2ccccc2n1 was read as Wnt act 39.6, esBAF inh 78.4, FXN GAA850 act inactive and MITF TRPM1 HTS inactive.
Screening CCOc1ccccc1CNC(=O)c1cn(C)c(=O)c2c1c1ccccc1n2C returned Wnt act 46.6, esBAF inh inactive, FXN GAA850 act inactive and MITF TRPM1 HTS inactive.
`COc1cc2ccccc2cc1C(=O)Nc1ccc(Cc2ccncc2)cc1` gave esBAF inh inactive, FXN GAA850 act inactive and MITF TRPM1 HTS inactive.
For C[C@H](CO)N1C[C@H](C)[C@@H](CN(C)C(=O)Nc2ccccc2)Oc2c(NC(=O)Nc3ccc(F)cc3)cccc2C1=O the results were esBAF inh inactive.
COc1ccc(NC(=S)N/C(=N/CS(=O)(=O)c2ccccc2)c2ccccc2)cc1 was read as Wnt act 37, esBAF inh inactive, FXN GAA850 act inactive and MITF TRPM1 HTS inactive.
`O=C(O)COCc1nc2ccccc2s1` gave Wnt act inactive, esBAF inh inactive, FXN GAA850 act inactive and MITF TRPM1 HTS inactive.
Screening O=C(O)c1ccc(-c2ccccc2Cl)o1 returned esBAF inh inactive, FXN GAA850 act inactive and MITF TRPM1 HTS inactive.
`CCCN(C)C[C@H]1Oc2ncc(-c3ccccc3)cc2C(=O)N([C@@H](C)CO)C[C@H]1C` gave esBAF inh inactive.
C[C@@H]1CN([C@@H](C)CO)C(=O)Cc2cc(NC(=O)Nc3ccc(F)cc3)ccc2O[C@@H]1CN(C)S(=O)(=O)c1cccs1 was read as esBAF inh inactive.
Cc1ccccc1Cn1nnc(C(=O)Nc2ccc3c(c2)OCCO3)c1N was read as Wnt act 46, esBAF inh 68, FXN GAA850 act inactive and MITF TRPM1 HTS 91.
`O=C1/C(=C/c2cccs2)CCC/C1=C\c1cccs1` gave Wnt act 36, esBAF inh 60, FXN GAA850 act inactive and MITF TRPM1 HTS inactive.
For Nc1nc(=O)n(C2OC(CO)C(O)C2O)cc1F (configuration not stated) the results were Wnt act inactive and esBAF inh inactive.
For O=C(Nc1ccccc1)c1ccc2snnc2c1 the results were Wnt act inactive, FXN GAA850 act inactive and MITF TRPM1 HTS inactive.
CCCC(=O)c1ccc(N2CCCCCC2)c(F)c1 was read as Wnt act inactive, esBAF inh 52 and FXN GAA850 act inactive.
COC(=O)C1CCCCN1C(=O)c1ccc2oc(C(C)C)nc2c1 (configuration not stated) was read as Wnt act inactive, esBAF inh inactive, FXN GAA850 act inactive and MITF TRPM1 HTS inactive.
COc1ccc(NC(=O)C2C(=O)N(CCO)C3(C)CC2c2ccccc2O3)cc1 (configuration not stated) was read as Wnt act inactive, esBAF inh 26!, FXN GAA850 act inactive and MITF TRPM1 HTS inactive.
CC[n+]1c(/C=C/c2ccc(N(C)C)cc2)ccc2ccccc21 was read as FXN GAA850 act inactive and MITF TRPM1 HTS inactive.
For C/C(=C\c1ccccc1)C(=O)Nc1nccs1 the results were Wnt act 52, esBAF inh inconclusive, FXN GAA850 act inactive and MITF TRPM1 HTS inactive.
`COc1ccccc1/C=C/C1C(C(=O)OCC(C)C)=C(C)N=C2SCCC(=O)N21` (configuration not stated) gave Wnt act inactive, FXN GAA850 act inactive and MITF TRPM1 HTS inactive.
Screening C/C=C/c1ccc2c(c1)O[C@H](CN(C)Cc1ccncc1)[C@@H](C)CN([C@@H](C)CO)S2(=O)=O returned esBAF inh inactive.
